# Compound activity as filed in PubChem.
# Hits are enriched below; roughly 0.97% of the tested compounds scored in any of these assays.
# Mtb UGM inh = M. tuberculosis UGM enzyme inhibitors, primary screen, biochemical, fluorescence polarization, single point; UDP-galactopyranose mutase (Mycobacterium tuberculosis (strain ATCC 25618 / H37Rv)), …; purified UGM, fluorescence polarization probe displacement; inhibition, % at 10 µM; hit rate 0.06% among 320,000; AID 504406, 2011; in the data active means inhibition above about 10%, passing the limit was not always enough; inconclusive means no clear call, values can overlap the other calls
# Target sequence (P9WIQ1 whole entry, looked up): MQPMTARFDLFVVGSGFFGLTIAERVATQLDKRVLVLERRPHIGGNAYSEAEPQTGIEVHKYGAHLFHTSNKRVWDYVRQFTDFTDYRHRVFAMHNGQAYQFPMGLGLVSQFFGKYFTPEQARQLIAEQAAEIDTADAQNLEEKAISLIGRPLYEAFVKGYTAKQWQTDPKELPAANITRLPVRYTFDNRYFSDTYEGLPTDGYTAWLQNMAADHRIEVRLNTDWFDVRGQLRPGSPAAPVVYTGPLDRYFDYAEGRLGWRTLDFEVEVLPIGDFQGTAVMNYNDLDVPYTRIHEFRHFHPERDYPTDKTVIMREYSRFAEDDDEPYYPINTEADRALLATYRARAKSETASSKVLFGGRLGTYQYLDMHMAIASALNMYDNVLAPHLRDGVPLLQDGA
# Rv3671c protease = Rv3671c serine protease inhibitors, primary screen, biochemical, fluorescence polarization, M. tuberculosis H37Rv. inhibition, % at 5.96 µM. hit rate 0.048% among 320,000; in the data active means inhibition above about 38%;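 further: extracellular domain of Rv3671c used as enzyme; 0% = enzyme with DMSO and 100% = no enzyme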
# RecA splice inh = Mtb RecA intein splicing inhibitors, primary screen, biochemical, fluorescence, HTS. Protein RecA (Mycobacterium tuberculosis (strain ATCC 25618 / H37Rv)), P9WHJ3. cell-free RecA intein splicing. inhibition, % (no concentration beside the values). hit rate 0.75% among 290,000. AID 2221, 2009; in the data active means inhibition above about 30%; inconclusive means no clear call, values can overlap the other calls;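 further: 0% = vehicle wells and 100% = reference inhibitor control wells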
# FadD28 binding = inhibitors of FadD28 bisubstrate probe binding, primary screen, biochemical, fluorescence polarization, single point; hit rate 0.22% among 360,000; Mycobacterium tuberculosis FadD28 fatty-acid-AMP ligase; inhibition, % at 12.5 µM; in the data active means inhibition above about 8.5%, passing the limit was not always enough; inconclusive means no clear call, values can overlap the other calls
# TcdB inh = TcdB glycohydrolase inhibitors, primary screen, biochemical, single point, plate reader | inhibition, % at 9.99 µM | hit rate 0.24% among 350,000 | TcdB glycohydrolase enzymatic assay | AID 652162, 2013 | Toxin B (Clostridioides difficile), P18177; in the data active means inhibition above about 10%
# BioA inh = M. tuberculosis BioA enzyme inhibitors, primary screen, biochemical, plate reader, single point, HTS; hit rate 0.096% among 360,000; inhibition, % at 9.99 µM; purified M. tuberculosis BioA enzyme; 7,8-diaminopelargonic acid synthase BioA (Mycobacterium tuberculosis); in the data active means inhibition above about 40%; inconclusive means no clear call, values can overlap the other calls
# * hit, by the source's call; ? = inconclusive; . = no result given.
SMILES,Mtb UGM inh,Rv3671c protease,RecA splice inh,FadD28 binding,TcdB inh,BioA inh
CCOC(=O)C1CCCN(c2ccc([N+](=O)[O-])c3nonc23)C1 (stereo unspecified),.,.,-3,47*,1,.
Cc1[nH][nH]c(=O)c1C(c1ccc(O)c([N+](=O)[O-])c1)c1c(C)[nH][nH]c1=O,-1,-10,-3,0,.,1
Cc1cccc(C2C3=C(Nc4[nH]n(-c5ccccc5)c(=O)c42)c2ccccc2C3=O)c1 (stereo unspecified),.,.,9,22*,-7,.
O=C(N/N=C/c1ccc([N+](=O)[O-])o1)c1ccccc1NS(=O)(=O)c1cccs1,1,5,40*,3,2,0
CCCC(NC(=O)CCl)c1ccccc1 (stereo unspecified),2,-12,8,1,1,.
O=C(C[C@H]1CC[C@H]2[C@@H](COC[C@H](O)CN2C(=O)Nc2ccc(C(F)(F)F)cc2)O1)NC1Cc2ccccc2C1,.,.,.,.,1,0
CC(=O)C1=CCC(c2ccc(C)cc2)N(S(=O)(=O)c2ccc(C)cc2)C1 (stereo unspecified),.,.,.,-4,12*,-2
COc1ccc(CN2CC3(CCN(C(=O)C4CCOCC4)CC3)c3c(n(C)c4cc(OC)ccc34)[C@@H]2CO)cc1,.,.,.,.,-1,.
CC(Nc1ccc(S(=O)(=O)N2CCN(C)CC2)cc1[N+](=O)[O-])c1ccccc1 (stereo unspecified),.,.,.,0,2,1
COc1ccc(NC(=O)N(C)C[C@@H]2OCCCC[C@@H](C)Oc3ccc(NC(=O)Nc4c(C)noc4C)cc3C(=O)N([C@@H](C)CO)C[C@H]2C)cc1,.,.,.,.,-1,0
CCCCCCCCNC(C)C(O)c1ccc(SC(C)C)cc1 (stereo unspecified),-2,-3,5,15*,2,8
CC=Cc1ccc2n(c1=O)C[C@@H]1[C@@H](CO)[C@H](C(=O)N3CCCCC3)N(C(=O)CC)[C@H]21 (mixture of isomers),.,.,.,.,1,-2
CC(C)C(C(=O)O)N1C(=O)/C(=C/C=C/c2ccco2)SC1=S (stereo unspecified),-4,12,13,47*,.,.
CSC(=NS(=O)(=O)c1ccc(N)cc1)NS(=O)(=O)c1cccs1,.,.,.,17*,0,.
Nc1cccc2c(O)cc(S(=O)(=O)O)cc12,.,.,.,36*,.,-2
CN1CCN(C(=O)C[C@H]2C[C@@H]3c4cc(NC(=O)CC5CC5)ccc4O[C@@H]3[C@@H](CO)O2)CC1,.,.,.,.,-7,-1
CO[C@H]1CN(C)C(=O)c2ccc(NC(=O)c3ccccc3)cc2OC[C@@H](C)N(C(=O)C2CC2)C[C@@H]1C,.,.,.,.,.,-1
Cc1nnc(NC(=O)c2sc3nc(-c4cccs4)cc(C(F)(F)F)c3c2N)s1,2,-2,-9,9.4*,1,0
Cc1ccc(N(CCC#N)C(=O)CCl)cc1C,3,-2,56*,-4,0,0
CC(C)Cc1[nH]c(=O)c(C#N)c2c1CCC2,5,-2,-1,-1,50*,-1
CC(=O)C(=Nc1ccc(Cl)cc1Cl)NNc1cccc(Cl)c1,0,-4,34*,0,.,.
ClC(Cl)(Cl)c1nc2ccccc2n2nncc12,0,-11,55*,-3,-1,1
Cc1ccc(NC(=O)CN2C(=O)N/C(=C/c3cc(C)n(-c4ccc(C(=O)O)cc4)c3C)C2=O)cc1,.,.,.,52*,-1,.
O=C(Nc1cccc([N+](=O)[O-])c1)NC1CCCCCCC1,1,.,4,18*,1,-1
O=C(CN(c1cccc(Br)c1)S(=O)(=O)c1ccccc1)N/N=C/c1cc([N+](=O)[O-])ccc1O,-2,0,33*,1,0,2
SMILES,Mtb UGM inh,Rv3671c protease,RecA splice inh,FadD28 binding,TcdB inh,BioA inh
COc1ccc2c3c(n(C)c2c1)[C@@H](CO)NCC31CN(C(=O)Nc2ccc(F)cc2F)C1,.,.,.,.,-2,.
CN1C(=O)c2cc(NC(=O)c3cccc(F)c3)ccc2OC[C@H]2O[C@@H](CC(=O)NCc3ccccc3)CC[C@H]21,.,.,.,.,.,8
O=[N+]([O-])c1c(NCCCO)cc(N2CCCCCC2)c2nonc12,0,-17,8,0,-1,2
C[C@@H]1CN([C@H](C)CO)C(=O)Cc2cc(NC(=O)NC3CCCCC3)ccc2O[C@H]1CN(C)Cc1ccc(C(F)(F)F)cc1,.,.,.,.,1,1
CCOC(=O)C1=C(C)NC(=O)NC1c1ccc(OC(=O)c2ccco2)c(OC)c1 (stereo unspecified),1,3,6,-2,0,.
CC(C)NC(=O)NCC[C@H]1CC[C@@H](NS(=O)(=O)c2ccccc2)[C@H](CO)O1,.,.,.,.,0,.
O=C(Cc1ccccn1)N1CC(=O)N2[C@@H](CO)[C@H](c3ccc(C#CC4CCCCC4)cc3)[C@@H]2C1,.,.,.,.,0,.
Cc1ccccc1N=Nc1ccc(O)c2ncccc12,-1,7,1,-2,1,-2
COc1cccc(C(CNc2ccc(S(=O)(=O)N3CCN(C)CC3)cc2[N+](=O)[O-])N(C)C)c1 (stereo unspecified),.,.,.,0,17*,-2
O=C(Cn1ncc(Cl)c(Cl)c1=O)c1ccc(Cl)cc1,1,-5,13,-3,.,.
C[C@@H]1CN([C@H](C)CO)C(=O)Cc2cc(NC(=O)Cc3cn(C)c4ccccc34)ccc2O[C@H]1CN(C)Cc1ccc(C(F)(F)F)cc1,.,.,.,.,-7,-4
CCCCCCCCCn1c2c(c(=N)c3c1CCC3)CCCC2,.,.,.,-5,.,.
Cc1cc2nc(Sc3c([N+](=O)[O-])nc(C)n3Cc3ccccc3)[nH]c2cc1C,1,3,46*,0,-1,.
COc1ccc(C2C(C#N)=C(N)Oc3cc(C)[nH]c(=O)c32)cc1OC (stereo unspecified),1,-2,-1,-4,1,.
O=[N+]([O-])c1ccc(CNc2ccc(F)cc2)s1,-1,1,1,3,1,0
CCCOC(=O)c1ccc(NC(=O)c2cc(OC)c(OC)c(OC)c2Br)cc1,-3,-8,10,13*,.,-1
CCCCCCCCCCCCCCCC[n+]1cccc2ccccc21,0,1,.,17*,4,.
CC(=O)Nc1cccc(C(=O)N/N=C/c2cccnc2)c1,2,8,-3,-1,0,14
OCCc1ccc(O)cc1,-1,-2,.,-4,1,-1
COc1cc(OC)cc(-c2nnc(Sc3ccc(C=O)cc3[N+](=O)[O-])o2)c1,0,7,52*,.,.,.
C[C@@H]1CCCCO[C@H](CN(C)Cc2ccc3c(c2)OCO3)[C@H](C)CN([C@@H](C)CO)C(=O)c2cc(NC(=O)Nc3ccc(F)cc3)ccc2O1,.,.,.,.,0,1
